A selection: hits, their analogues and other compounds. The true share with any hit is near 1.5%.
E coli Lon inh: inhibits E. coli Lon protease. purified E. coli Lon protease, fluorescence polarization. inhibition, % at 7.94 µM. hit rate 0.42% among 360,000. AID 602123; in the data active = inhibition above about 13%, passing the limit was not always enough
MEX-5 binding: C. elegans MEX-5 TCR-2 RNA binding activity | Q9XUB2 | MEX-5/FITC-TCR2 RNA binding, fluorescence polarization; stronger effect = lower value | activity score (negative = inhibition of binding), % at 10 µM | hit rate 0.38% among 300,000;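 active = inhibition past about -25% in most replicates, and total fluorescence under double the plate's negative control median, limit read from the data; inconclusive = replicates evenly split on the limit, or fluorescence at least double controls; inactive = too little inhibition in most replicates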
MCL1-BIM inh: inhibitors of human MCL1 binding to BIM-BH3 peptide; Q07820; GST-MCL1 / FITC-Bim-BH3 fluorescence polarization; inhibition, % at 10.9 µM; hit rate 0.68% among 320,000; AID 2057;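 active = inhibition above the mean inhibition of all tested compounds plus 3 SD, set per campaign, cut at about 40% in these data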;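 also: higher means more loss of mP so more displacement of Bim peptide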
Bcl-xL primary: inhibitors of human Bcl-xL | Q07817 | GST-Bcl-xL / FITC-Bim BH3 peptide fluorescence polarization | inhibition, % at 10.9 µM | hit rate 0.7% among 320,000 | AID 2129;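 active = inhibition above the mean of all tested compounds plus 3 SD, cutoff set per campaign, cut at about 30% in these data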;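 also: inhibitors lower millipolarization by displacing the labeled peptide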
Target sequence (Q07817 whole entry, looked up): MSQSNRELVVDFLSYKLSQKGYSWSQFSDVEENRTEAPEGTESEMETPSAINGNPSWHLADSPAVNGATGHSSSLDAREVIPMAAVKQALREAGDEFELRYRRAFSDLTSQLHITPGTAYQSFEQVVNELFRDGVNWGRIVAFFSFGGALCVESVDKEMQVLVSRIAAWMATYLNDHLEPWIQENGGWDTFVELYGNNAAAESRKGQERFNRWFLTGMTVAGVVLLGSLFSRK
GLD-1 RNA inh: GLD-1-TGE RNA interaction inhibition (C. elegans). purified GLD-1 + fluorescein TGE RNA, fluorescence polarization. inhibition, % at 5.96 µM. hit rate 0.44% among 320,000;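 active = percent inhibition above a per-plate cutoff, the plate mean of test compounds plus 3 SD, cut at about 30% in these data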
EBV gp42 block: EBV gp42 inhibition; Q1HVG2; Fluorescence polarization binding assay, mP read-out; inhibition, % (tested at 21.74 µM); hit rate 0.42% among 220,000; in the data active = inhibition above about 50%
Target sequence (Q1HVG2 whole entry, looked up): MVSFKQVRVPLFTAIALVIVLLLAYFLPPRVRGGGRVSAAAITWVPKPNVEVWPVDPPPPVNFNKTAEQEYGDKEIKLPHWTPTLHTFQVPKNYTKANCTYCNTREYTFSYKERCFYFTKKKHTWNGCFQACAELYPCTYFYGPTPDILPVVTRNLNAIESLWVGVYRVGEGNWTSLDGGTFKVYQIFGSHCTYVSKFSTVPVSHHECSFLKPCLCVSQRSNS
Bcl-xL conf: counter-screen for MCL1 inhibitors: confirmation of human Bcl-xL inhibitors. hit rate 54% among 1,700. AID 2166. inhibition, % at 10.9 µM. shares compounds with MCL1-BIM inh. GST-Bcl-xL / FITC-Bim BH3 peptide FP binding;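 active = inhibition above a cutoff equal to the mean inhibition of all tested compounds plus 3 SD, cut at about 30% in these data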
MCL1 BIM confirm: MCL1-BIM-BH3 interaction inhibition, confirmation. shares compounds with MCL1-BIM inh. GST-MCL1 / FITC-Bim-BH3 fluorescence polarization. inhibition, % at 10.9 µM. hit rate 61% among 1,700. AID 2168;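 active = inhibition above the average of all tested compounds plus 3 SD, cut at about 40% in these data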
Of the large screens only hits and unclear results are named; the others gave an inactive call (follow-up assays come after a bar, where shown).

CCOC(=O)C1CCN(C(=O)c2cc3c(=O)n4ccccc4nc3n2C)CC1	MCL1-BIM inh 85, Bcl-xL primary 67 | Bcl-xL conf inactive | MCL1 BIM confirm inactive
Clc1ccc(C2Nc3cccc4cccc(c34)N2)cc1	MCL1-BIM inh 67, Bcl-xL primary 44 (no result: EBV gp42 block) | Bcl-xL conf inactive | MCL1 BIM confirm inactive
CC(=O)ON1C(C)(C)CC(OC(=O)c2ccccc2)CC1(C)C	none
Cc1c(NS(=O)(=O)c2cc(C(=O)NCCN(C)C)ccc2Cl)c(=O)n(-c2ccccc2)n1C	MCL1-BIM inh 75 (no result: EBV gp42 block) | Bcl-xL conf inactive | MCL1 BIM confirm inactive
Cc1cc(C)nc(SCC(=O)Nc2sc3c(c2C#N)CCC(C)C3)n1 (stereo unspecified)	none (no result: EBV gp42 block)
NC(=O)c1cc([N+](=O)[O-])c(Cl)cc1NCc1cccnc1	none (no result: MEX-5 binding, EBV gp42 block)
Cc1cccn2c(=O)c(/C=C(\C#N)S(=O)(=O)c3ccccc3)c(N3CCN(C)CC3)nc12	none
COC(=O)c1c(NC(=S)NN2CCN(C)CC2)sc2c1CCC(C)C2 (stereo unspecified)	none
CC1(C)Cc2c(C#N)c(N3CCN(C(=O)c4ccco4)CC3)nc(-c3ccco3)c2CS1	MCL1-BIM inh 68, Bcl-xL primary 35 | Bcl-xL conf inactive | MCL1 BIM confirm 49
CCCCOc1cccc(C2C(C(=O)c3ccc(C)o3)=C(O)C(=O)N2c2nnc(C)s2)c1 (stereo unspecified)	none (no result: MCL1-BIM inh, Bcl-xL primary, GLD-1 RNA inh, EBV gp42 block)
O=C1/C(=N\S(=O)(=O)c2cccs2)C([n+]2cccc(Cc3ccccc3)c2)=C([O-])c2ccccc21	MEX-5 binding inconclusive, MCL1-BIM inh active, Bcl-xL primary active, GLD-1 RNA inh 179.2, EBV gp42 block 142.3 | Bcl-xL conf active | MCL1 BIM confirm active
COc1ccc(CNC(=O)Nc2cccc(Cl)c2)cc1	none (no result: MEX-5 binding, MCL1-BIM inh, Bcl-xL primary, GLD-1 RNA inh, EBV gp42 block)
CSc1ccc(C2C(C#N)=C(N)Oc3cc4c(cc32)OCO4)cc1 (stereo unspecified)	MCL1-BIM inh 43 | Bcl-xL conf inactive | MCL1 BIM confirm inactive
CCc1oc2ccccc2c1C(=O)c1cc(Br)c(O)c(Br)c1	MCL1-BIM inh 62.3 | Bcl-xL conf inactive | MCL1 BIM confirm inactive
C=CCOc1c(Br)cc(C2C3=C(CCCC3=O)N(C)C3=C2C(=O)CCC3)cc1OCC	MCL1-BIM inh 43 | Bcl-xL conf inactive | MCL1 BIM confirm inactive
COc1ccccc1NS(=O)(=O)c1ccc(N/N=C/c2ccccc2OCC(=O)O)c([N+](=O)[O-])c1	MCL1-BIM inh 141, Bcl-xL primary 136, GLD-1 RNA inh 94 | Bcl-xL conf 184 | MCL1 BIM confirm active
O=C(O)c1ccc(-c2ccc(/C=c3/sc4nc5ccccc5n4c3=O)o2)cc1Cl	MCL1-BIM inh 40.0 (no result: EBV gp42 block) | Bcl-xL conf inactive | MCL1 BIM confirm inactive
CC1(OC(=O)c2ccco2)C(=O)C=C2C=C(c3ccc(C#N)cc3)OC=C2C1=O (stereo unspecified)	none (no result: E coli Lon inh, EBV gp42 block)
COc1ccc(CCN2CCC(Nc3nc4ccccc4n3Cc3ccc(F)cc3)CC2)cc1	none
COC(=O)N/N=C/c1cc(N=Nc2ccccc2Cl)ccc1O	none
O=C1Cc2cccc(=O)c(O)c2C(=O)O1	none (no result: MEX-5 binding, MCL1-BIM inh, Bcl-xL primary, GLD-1 RNA inh, EBV gp42 block)
CCN1CCN(c2cc(N3CCN(C(=O)c4ccco4)CC3)c3c4c(onc24)-c2ccccc2C3=O)CC1	MCL1-BIM inh 102.8, Bcl-xL primary 91.7 (no result: EBV gp42 block) | Bcl-xL conf 52.1 | MCL1 BIM confirm inactive
CCCNC(=O)C1(C)CCCN(Cc2c3ccccc3nn2C)C1 (stereo unspecified)	none (no result: MEX-5 binding, MCL1-BIM inh, Bcl-xL primary, GLD-1 RNA inh, EBV gp42 block)
COc1ccc(C(=O)N2CCn3c(C)ccc3C2C)cc1 (stereo unspecified)	MCL1-BIM inh 49, Bcl-xL primary 47 | Bcl-xL conf inactive | MCL1 BIM confirm inactive
CCN(CC)c1ccc2cc(-c3nc(-c4ccc(OC)cc4)cs3)c(=O)oc2c1	MCL1-BIM inh 110, Bcl-xL primary 107, GLD-1 RNA inh 67, EBV gp42 block 92 (no result: E coli Lon inh, MEX-5 binding) | Bcl-xL conf 115 | MCL1 BIM confirm 134
COc1ccc(-c2cc(C(F)(F)F)c3c(N)c(C(=O)NCCSC)sc3n2)cc1	MEX-5 binding inconclusive, MCL1-BIM inh 78, Bcl-xL primary 80, GLD-1 RNA inh 58 (no result: EBV gp42 block) | Bcl-xL conf 81 | MCL1 BIM confirm 85

High-throughput results deposited in PubChem BioAssay by several laboratories.
